# Data reported in PubChem BioAssay (NCATS).
# Inconclusive results are not listed. Calls of active or inactive are those of the source. Calls come from the whole dose curve; as a rule, active = well fitted inhibition curve with a large enough effect; inconclusive = small, poorly fitted or top-dose-only effect; inactive = flat fitted curve, though single readings scatter.
# Molecular target: Calcium and integrin-binding protein 1 (Homo sapiens) (UniProt Q99828)
# Test: Primary qHTS for Identification of Calcium Integrin Binding Protein 1 (CIB1) Competitor (AID 1508620);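 note: GST tagged CIB1 binding a fluorescein labelled alphaIIb integrin peptide tracer; top concentration of the series differs between compounds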
# Details: CIB1-GST / FITC-alphaIIb peptide fluorescence polarization; series mostly up to 57.7 µM
# Excerpt: Assay Provider: Ulhas P. Naik, PhD Sidney Kimmel Medical College Thomas Jefferson University, Philadelphia, PA Primary function of platelets is to maintain hemostasis. At the site of vascular injury, platelets adhere to adhesive proteins such as collagen and von Willebrand factor. Adherent platelets are activated and generate soluble platelet agonists such as thrombin, ADP and thromboxane A2. Following exposure of circulating platelets to these agonists, results in platelet shape change, granule secretion and activation of platelet integrin alphaIIb-beta3. Ligand binding to activated integrin alphaIIb-beta3 triggers outside-in signaling, leading to platelet aggregation, stabilization of platelet plug, and clot retraction. Upon atherosclerotic plaque rupture also causes platelet plug formation, which underlies a number of cardiovascular diseases such as myocardial infraction and stroke. A number of anti-platelet drugs such as aspirin, clopidogrel, prasugrel, vorapaxar, and eptifibatide are currently available to prevent the thrombotic complications. However, these anti-platelet agents have several limitations including inherent variability in individual responses, developing resistance, and serious bleeding side effects. For these reasons they are not suitable for long-term protection. Based on the experiences with current anti-platelet drugs, it appears that the most useful therapeutic approach is to intersect the secondary responses such as integrin outside-in signaling or recruitment of platelets by TxA2 and secreted ADP. Compounds, which can largely preserve the primary hemostatic function of platelets but inhibit secondary response will be most desired therapeutic agents for treatment of cardiovascular disease. CIB1 is a calcium integrin binding protein, which specifically interact with the alphaIIb subunit of integrin alphaIIb-beta3. Binding of CIB1 to alphaIIb regulates the outside-in signaling in platelets, which is needed for thrombus stabilization and thrombus growth. […] Therefore, we propose that discovery of a small molecule that can prevent the association of CIB1 and alphaIIb-beta3 will be a potential anti-platelet agent that can block the thrombus formation without undue effect on hemostasis. Reference: [1] Naik MU, Nigam A, Manrai P, et al. CIB1 deficiency results in impaired thrombosis: the potential role of CIB1 in outside-in signaling through integrin alpha IIb beta 3. J Thromb Haemost.
# PROTOCOL TABLES SEQUENCE No. (1, 2, 3, etc.); […] (e.g., Cells, Incubation, Reagent, etc.); VALUE and DESCRIPTION. 1; Reagent; 3 uL; Protein or buffer (4/3x) 2; Compound; 46 nL; Control inhibitor / compound library 3; Time; 15 min; Room temperature incubation 4; Reagent; 1 uL; Fluorescent labeled peptide (4x) 5; Time; 1000 rpm; Centrifuge 6; Time; 15 min; Room temperature incubation 7; Detection; Ex 480/ Em 540; ViewLux Fluorescence Read NOTES (numbers refer to sequence above) 1; Protein Mixture: C1B1-GST (final concentrations of 1 uM). […] 3; Room temperature incubation. 4; Fluorescent Labeled Peptide: FITC-aIIb (final concentration of 100 nM). Sequence of alphaIIb peptide: Acetyl-[…]-FITC (purity is 95.83%). 5; Centrifuge 1000 rpm (164 g) for 15 seconds. 6; Room temperature incubation. 7; ViewLux Fluorescent Polization Read: excitation = 480(20) / emission = 540(25) S and P; FITC Dichroic mirror.
# Chain of Calcium and integrin-binding protein 1 (Homo sapiens) (Q99828 whole entry, looked up): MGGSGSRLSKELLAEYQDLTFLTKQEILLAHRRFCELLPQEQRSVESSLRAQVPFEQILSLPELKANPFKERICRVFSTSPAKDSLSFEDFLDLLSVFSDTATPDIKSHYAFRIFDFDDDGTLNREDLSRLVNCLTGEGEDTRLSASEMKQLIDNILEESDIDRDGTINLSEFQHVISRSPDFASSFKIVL
row,SMILES,outcome
1,Cc1c(C(=O)c2cccc3ccccc23)c2cccc3c2n1[C@H](CN1CCOCC1)CO3,inactive
2,COc1ccc2c(c1)CN(C)CC2c1ccc(Cl)c(Cl)c1 (stereo not given),inactive
3,N#C[C@H](O[C@@H]1O[C@H](CO[C@@H]2O[C@H](CO)[C@H](O)[C@H](O)[C@H]2O)[C@H](O)[C@H](O)[C@H]1O)c1ccccc1,inactive
4,CSCC[C@@H](NC(=O)[C@@H](Cc1ccccc1)NC(=O)CNC(=O)CNC(=O)[C@@H](N)Cc1ccc(O)cc1)C(=O)O,inactive
5,O=c1[nH]c2ccccc2n1C1CCN(Cc2ccc(-c3[nH]c4cc5ncnc5cc4nc3-c3ccccc3)cc2)CC1,inactive
6,CO[C@H]1CCC(O[C@H]2C[C@H]([C@]3(C)CC[C@]4(C[C@H](O)[C@@H](C)[C@@H]([C@@H](C)C=C(C)C(=O)[C@H](C)C[C@H](C)C(=O)O)O4)O3)O[C@]3(O[C@@H]([C@H]4O[C@@](O)(CO)[C@H](C)C[C@H]4C)C[C@H]3C)[C@H]2C)O[C@H]1C (stereo not given in full),inactive
7,O=[N+]([O-])c1ccc([As](=O)(O)O)cc1,inactive
8,CCC1(CCC(C)C)C(=O)NC(=O)NC1=O,inactive
9,CC(N[C@H]1C[C@H]1c1ccccc1)c1ccc2c(c1)OCCO2 (stereo not given in full),inactive
10,O=S(=O)(CC1CS1)c1ccc(Oc2ccccc2)cc1 (stereo not given),inactive
11,O=C(N[C@H]1CN2CCC1CC2)c1ccc(Cl)cc1,inactive
12,COc1ccc2c(c1)[C@]13CCCCC1C(C2)N(C)CC3 (stereo not given in full),inactive
13,O=S(=O)(O)C(F)(F)C(F)(F)C(F)(F)C(F)(F)C(F)(F)C(F)(F)C(F)(F)C(F)(F)F,inactive
14,CC(C)[C@H]1C(=O)N[C@H](CO)Cc2c[nH]c3cccc(c23)N1C,inactive
15,COc1cc([C@@H]2c3cc4c(cc3[C@@H](O)C3COC(=O)C32)OCO4)cc(OC)c1O (stereo not given in full),inactive
16,COc1cccc2c1[C@]13CCN(CC4CC4)[C@H](C2)[C@]1(OC)CCC(=O)C3,inactive
17,C[C@]12CC[C@H]3[C@@H](CCC4=CC(=O)CC[C@@]43C)[C@H]1CC[C@H]2O,inactive
18,O=S(=O)(c1ccc(Cl)cc1)c1ccc(Cl)cc1,inactive
19,O=C(Nc1ccncc1)C(=O)c1cn(Cc2ccc(Cl)cc2)c2ccccc12,inactive
20,CC(C)(C)c1cc(C=C(C#N)C#N)cc(Br)c1O,inactive

row,SMILES,outcome
1,O=C(Oc1ccc([N+](=O)[O-])cc1)N1CCN(Cc2cccc(Oc3ccccc3)c2)CC1,inactive
2,O=C(O)CNC(=O)c1c(O)c2ccccc2n(Cc2ccccc2)c1=O,inactive
3,CN(C)NC(=O)CCC(=O)O,inactive
4,CC1=C(C(=O)O)N2C(=O)[C@@H](N)[C@H]2SC1,inactive
5,CC(C)[C@]12O[C@H]1[C@@H]1O[C@]13[C@]1(O[C@H]1C[C@H]1C4=C(CC[C@@]13C)C(=O)OC4)[C@@H]2O,inactive
6,OCCCBr,inactive
7,COCC1(CO)C(=O)C2CCN1CC2 (stereo not given),inactive
8,CCc1c(C(=O)C(N)=O)c2c(OCC(=O)O)cccc2n1Cc1ccccc1,inactive
9,CC=C(C)C(=O)O[C@H]1C(C)=C2[C@@H]3OC(=O)[C@@](C)(O)[C@@]3(O)[C@@H](OC(=O)CCC)C[C@](C)(OC(C)=O)[C@@H]2[C@@H]1OC(=O)CCCCCCC,inactive
10,C=C[C@@H]1CN2CCC1C[C@@H]2[C@@H](O)c1ccnc2ccccc12 (stereo not given in full),inactive
11,CC[C@@]1(O)C(=O)OCc2c1cc1n(c2=O)Cc2cc3ccccc3nc2-1,inactive
12,CCCCCCCCc1ccc(O)cc1,inactive
13,CCOCCOC(C)=O,inactive
14,CC(=O)O[C@@]12CO[C@H]1C[C@H](O)[C@@]1(C)C(=O)[C@H](O)C3=C(C)[C@@H](O)C[C@@](O)([C@@H](OC(=O)c4ccccc4)[C@@H]21)C3(C)C,inactive
15,CN1CCN(c2ccc([N+](=O)[O-])c3no[n+]([O-])c23)CC1,inactive
16,c1ccc(CCCN2CCN(CCOC(c3ccccc3)c3ccccc3)CC2)cc1,inactive
17,CC(C)NCC(O)c1ccc([N+](=O)[O-])cc1 (stereo not given),inactive
18,CC(C)N[C@@H]1CCn2c(=O)[nH]c3cccc(c32)[C@@H]1O,inactive
19,c1ccc2c(CN3CCNCC3)cccc2c1,inactive
20,Cc1ccc(Cl)c(O)c1,inactive
